Measurements as given in PubChem BioAssay AID1851 (National Center for Advancing Translational Sciences (NCATS), 2009).
Screen size: about 16,000 compounds; about 5,800 (36%) were called active. About 23% were inconclusive and are not listed. Calls come from the whole dose curve; as a rule, active = well fitted curve in the direction sought with a large enough effect; inconclusive = small, poorly fitted or top-dose-only effect, or effect the other way; inactive = no such curve, though single readings can be large or run the other way. Some of the results follow.

molecular target: Cytochrome P450 2C19 (Homo sapiens) (UniProt P33261); test: Cytochrome panel assay with activity outcomes; conditions: recombinant CYP, pro-luciferin dealkylation, luminescence, p450-cyp2c19; series mostly up to 57.1 µM; activity, negative = inhibition: at the top concentration
Sequence (P33261 whole entry, looked up): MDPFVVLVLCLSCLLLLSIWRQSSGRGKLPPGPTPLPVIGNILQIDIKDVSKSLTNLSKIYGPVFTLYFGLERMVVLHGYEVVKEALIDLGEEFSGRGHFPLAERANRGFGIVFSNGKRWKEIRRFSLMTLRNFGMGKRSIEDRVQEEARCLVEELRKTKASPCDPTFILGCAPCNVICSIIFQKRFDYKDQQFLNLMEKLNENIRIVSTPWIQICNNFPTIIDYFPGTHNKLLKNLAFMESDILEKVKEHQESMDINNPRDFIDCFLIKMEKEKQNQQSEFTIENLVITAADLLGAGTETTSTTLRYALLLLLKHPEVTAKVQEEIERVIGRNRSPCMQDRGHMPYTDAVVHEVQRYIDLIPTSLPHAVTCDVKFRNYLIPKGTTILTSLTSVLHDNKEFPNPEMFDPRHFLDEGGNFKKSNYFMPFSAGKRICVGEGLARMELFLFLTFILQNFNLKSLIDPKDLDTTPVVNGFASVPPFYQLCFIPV
% is set by controls: 0 for no effect and ±100 for the full control effect.

AC50, active:
Cc1ccc(NC(=O)c2sccc2SCc2cccc(C(F)(F)F)c2)cc1 0.631 µM, COc1cccc(-c2cc(C(=O)N/N=C/c3ccc(OC)c(COC(C)=O)c3)c3ccccc3n2)c1 2.51 µM, COc1cccc(-c2nc(N(C)Cc3ccco3)c3ccccc3n2)c1 20 µM, CC(=O)N1CCC2(CCCN(Cc3nccs3)C2)CC1 5.01 µM, CCC(Sc1nc2cc3c(cc2c(=O)n1Cc1ccco1)OCO3)C(=O)Nc1ccccc1OC (stereo not drawn) 2.51 µM, Cc1onc(-c2ccccc2)c1C(=O)NCCc1c[nH]c2ccccc12 1.78 µM, O=c1c(CCc2ccccc2)nc2cncnc2n1Cc1ccc(F)cc1 6.31 µM, Cc1oc(-c2ccccc2F)nc1CSCC(=O)NCc1ccc2c(c1)OCO2 1.78 µM, CCCC(C(=O)Nc1nccs1)c1ccccc1 (stereo not drawn) 3.16 µM, N=c1sccn1CC(=O)Nc1cccc(Oc2ccccc2)c1 15.8 µM, CCNC(=S)NNC(=O)c1cc(C2CC2)nc2ccccc12 28.2 µM, CCn1cnc2sc(C(=O)N3CCN(c4ccc(OC)cc4)CC3)c(C)c2c1=O 10 µM, N#CC1=C(SCC(N)=O)NC2=C(C(=O)c3ccccc32)C1c1ccc(Cl)cc1 (stereo not drawn) 3.98 µM, N#C/C(=C\c1cn[nH]c1-c1ccccc1)C(=O)NC1CCCCCC1 17.8 µM, O=C1CC(NCCC2=CCCCC2)C(=O)N1c1cccc(Cl)c1Cl (stereo not drawn) 4.47 µM, O=C(c1[nH]o[n+](=O)c1C(=O)c1csc2ccccc12)c1csc2ccccc12 1 µM, O=c1c(-c2nc3ccccc3s2)cccn1Cc1ccccc1 2 µM, CCc1c(C)nc2ncnn2c1NCCc1ccc(OC)cc1 3.55 µM, C[C@H](N)C(=O)OC(C)(C)Cc1ccc(Cl)cc1 3.98 µM, O=C(CC1(O)CCCCC1)OC1CCCC1 1.58 µM, COc1ccccc1CNc1cc(-c2ccccc2C)ncn1 1 µM, COc1ccccc1CNc1cc(-c2ccccc2OC)ncn1 1.58 µM, N#C/C(=C\c1cc([N+](=O)[O-])c(N2CCCCC2)cc1N1CCCCC1)c1nn(-c2ccccc2)c(N)c1C#N 0.282 µM, CC1CCN(c2cc(N3CCC(C)CC3)c([N+](=O)[O-])cc2/C=C(\C#N)c2nn(-c3ccccc3)c(N)c2C#N)CC1 0.447 µM, O=C(NNC(=S)NCc1ccco1)c1ccc(Cl)s1 7.94 µM, ON(CCc1ccncc1)Cc1ccccc1 0.316 µM, O=[N+]([O-])c1cccc(/C=N/Nc2cc(Cl)nc(-c3ccccc3)n2)c1 2 µM, O=C(NCc1ccccn1)c1cc(-c2ccccc2Cl)on1 14.1 µM, Cc1c(/C=C2\SC(=O)N(CC(=O)Nc3ccc4c(c3)OCO4)C2=O)c2ccccc2n1C 2.51 µM, O=C(CN1CCN(S(=O)(=O)c2ccc(F)cc2)CC1)Nc1ccc(Cl)c(C(F)(F)F)c1 7.94 µM, COc1ccc(CNc2ncncc2-c2ccc(N(C)C)cc2)c(OC)c1 1.58 µM, Cc1ccc(C(=O)NC(=S)NCC2CCCO2)cc1 (stereo not drawn) 6.31 µM, COc1cccc(Cn2c(=O)cnc3cnc(N(C)C)nc32)c1 2.51 µM, O=C(NCc1ccccc1)c1ccc(Cl)cc1[N+](=O)[O-] 11.2 µM, O=C1CSC(c2ccccc2F)N1c1cc(Cl)ccc1O (stereo not drawn) 0.891 µM

AC50, inactive:
COc1cccc(Nc2ncc3nc(C)c(=O)n(CCc4ccccc4)c3n2)c1, O=C(O)Cc1cc2ccccc2nc1C(=O)O

activity, negative = inhibition, inactive:
CCNc1ncc2nc(-c3cn(C)c4ccccc34)c(=O)n(Cc3cccc(OC)c3)c2n1 -30.7%, O=C(c1cnccn1)N1CCC2(CC1)CCN(c1ccccc1)CC2 -19.7%, CCC(=O)c1ccc2c(c1)N(CCCN(C)C)c1ccccc1S2 -7.66%, CCc1ccc(N2CC(C)Cn3c2nc2c3c(=O)n(CCN3CCOCC3)c(=O)n2C)cc1 (stereo not drawn) 8.95%, N[C@@H](CSCc1ccc(I)cc1)C(=O)O 12.9% [at 11.4 µM], COCCn1c(=O)c(-c2ccccc2)nc2cnc(Nc3cccc(OC)c3)nc21 -19%, CC(=O)[C@@]1(O)CC[C@H]2[C@H]3C[C@@H](C)C4=CC(=O)C=C[C@]4(C)[C@@]3(F)[C@@H](O)C[C@]21C -14.6% [at 25.6 µM], O=C(CN1C(=O)c2ccccc2C1=O)NC1(C(=O)O)CCCC1 20.8% [at 11.4 µM], c1ccc(C(CCN2CC3CCC(CC3)C2)c2ccccc2)cc1 21% [at 11.4 µM], O=C(O)c1cc2c(cc1S(=O)(=O)O)[C@H]1[C@@H]([C@H]3[C@H]2[C@@]2(Cl)C(Cl)=C(Cl)[C@]3(Cl)C2(Cl)Cl)[C@]2(Cl)C(Cl)=C(Cl)[C@@]1(Cl)C2(Cl)Cl -16.5% [at 11.4 µM], O=C(O)/C=C\C=C/c1ccc2c(c1)OCO2 23.6% [at 11.4 µM], O=C(O)c1c(Br)c(Br)c(Br)c(Br)c1C1c2ccc(O)cc2Oc2cc(O)ccc21 -94.3% [at 11.4 µM], OCCN(CO)CO 0.957% [at 11.4 µM], N#Cc1ccccc1-c1ccc2ncnc(N3CCNCC3)c2c1 -23.5%, c1ccc2sc(SCCSc3nc4ccccc4s3)nc2c1 6.86% [at 11.4 µM], CN(C)c1ncc2nc(-c3ccc(F)cc3)c(=O)n(CCc3ccccc3)c2n1 -11.8%, CCN1CCN(CCCNC(=O)C(NC(=O)C2CCC(C)CC2)C(C)C)CC1 (stereo not drawn) 9.56%, COc1ccccc1-c1ccc2ncnc(NCCNC(C)=O)c2c1 -43%, CC(C)NC1(C(N)=O)CCN(Cc2ccccc2)CC1 -1.03% [at 11.4 µM], CN(C)CCCO[C@H]1[C@@H]2OC(C)(C)O[C@@H]2O[C@@H]1[C@H](O)CO -7.77% [at 25.6 µM], CC(C)=CCC/C(C)=C/CO/N=C1/C[C@@H](O)[C@@H](O)[C@@H]2[C@H]3C(=O)N(c4ccc(F)cc4F)C(=O)[C@@H]3CC[C@@H]12 -9.14% [at 11.4 µM], O=c1c(-c2cccc(Cl)c2)nc2cncnc2n1C1CC1 -21.7%, COc1cccc(CSCC(=O)O)c1 -7.72% [at 11.4 µM], O=C(O)[C@@H](O)Cc1ccccn1 14.4% [at 11.4 µM], NCc1ccc(S(N)(=O)=O)cc1 9.32% [at 25.6 µM], COc1ccccc1CNc1cc(-c2ccc(C(=O)N(C)C)cc2)ncn1 -35%, Cc1cnc(CNc2cc(-c3ccccc3CN(C)C)ncn2)cn1 -5.32%, Cc1noc(C)c1C(=O)N1CCC2(CCN(C(=O)NC(C)C)CC2)CC1 -42%, OC[C@@H]1NC[C@@H](O)[C@@H](O)[C@H]1O 17.9%, O=C(O)c1cc(C(=O)C(=O)c2cc(C(=O)O)c(O)c3ccccc23)c2ccccc2c1O -29.3% [at 11.4 µM], N[C@@H](Cc1ccnnc1)C(=O)O 35.8% [at 11.4 µM], CC(=O)Nc1ccc2c(c1)OCCOCCOc1cc(NC(C)=O)ccc1OCCOCCOCCO2 -22.4%, O=C(CCn1c(=O)[nH]c2ccsc2c1=O)Nc1ccc(F)c(F)c1 -13.9%, CN(C)c1ncc2nc(-c3ccccc3)c(=O)n(CCc3ccccc3)c2n1 -43.1%, O=C(Nc1cc(C(=O)Nc2ccc(S(=O)(=O)O)cc2S(=O)(=O)O)cc(C(=O)Nc2ccc(S(=O)(=O)O)cc2S(=O)(=O)O)c1)Nc1cc(C(=O)Nc2ccc(S(=O)(=O)O)cc2S(=O)(=O)O)cc(C(=O)Nc2ccc(S(=O)(=O)O)cc2S(=O)(=O)O)c1 -25.4%, O=c1ccc(-c2ccccc2)n[nH]1 13.5% [at 11.4 µM], Nc1nc(SCc2ccc([N+](=O)[O-])cc2)c2ncn([C@@H]3O[C@@H](CO)[C@@H](O)[C@H]3O)c2n1 -25.4%, COC(=O)c1c(C)nc2ccccc2c1C(=O)O 3.75%, COc1ncc2nc(-c3cccs3)c(=O)n(-c3ccccc3)c2n1 -18.4%, Cc1ccc(C(=O)N/N=C/c2cc(C)n(-c3ccc(Br)cc3)c2C)cc1[N+](=O)[O-] -28.2%, CCNC(=O)c1c(NC(C)=O)sc2c1CCCC2 -12.1%
